From PubChem
PAFAH1B2 inh: inhibitors of human PAFAH1B2 | 340,000 tested, 1.2% active | inhibition, % at 3.39 µM | recombinant PAFAH1B2, FP-rhodamine activity probe, fluorescence polarization;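 active = inhibition above the mean of all tested compounds plus 3 SD, cut at about 24% in these data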;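 note: 0% = enzyme with DMSO and 100% = wells lacking PAFAH1B2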
HTRA1 inhibitor: inhibitors of human serine peptidase HTRA1; Q92743; recombinant HTRA1, FP-rhodamine activity-based probe, fluorescence polarization; inhibition, % at 5.96 µM; 340,000 tested, 0.5% active; AID 504803; in the data active = inhibition above about 36%;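 note: 0% = enzyme with DMSO and 100% = wells lacking enzyme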
Target sequence (Q92743 whole entry, looked up): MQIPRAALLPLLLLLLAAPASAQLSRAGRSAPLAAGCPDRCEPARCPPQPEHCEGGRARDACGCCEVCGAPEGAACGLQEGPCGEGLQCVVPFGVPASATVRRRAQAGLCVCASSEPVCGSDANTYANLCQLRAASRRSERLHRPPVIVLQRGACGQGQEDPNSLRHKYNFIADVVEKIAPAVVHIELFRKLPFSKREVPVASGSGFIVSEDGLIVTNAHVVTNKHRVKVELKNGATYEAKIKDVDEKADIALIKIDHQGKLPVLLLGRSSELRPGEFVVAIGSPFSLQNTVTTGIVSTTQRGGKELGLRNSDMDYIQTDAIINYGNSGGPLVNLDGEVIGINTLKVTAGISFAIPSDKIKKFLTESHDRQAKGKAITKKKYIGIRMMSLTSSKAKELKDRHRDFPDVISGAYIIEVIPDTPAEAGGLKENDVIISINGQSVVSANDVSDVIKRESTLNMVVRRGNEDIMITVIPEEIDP
PAFAH2 inh: inhibitors of human PAFAH2 | recombinant PAFAH2, FP-rhodamine activity probe, fluorescence polarization | inhibition, % at 3.39 µM | 340,000 tested, 0.99% active | AID 492956;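 active = inhibition above the mean over all tested compounds plus 3 SD, cut at about 30% in these data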;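 note: inhibitors block probe labeling of enzyme so polarization drops; 0% = enzyme with DMSO and 100% = wells lacking PAFAH2 protein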
DAGLB inhibitor: blocks human DAGLB lipase activity | inhibition, % at 5.17 µM | 340,000 tested, 0.059% active | HEK293T DAGLB membrane lysate, EnzChek fluorogenic substrate | AID 504411 | Q8NCG7; in the data active = inhibition above about 34%;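 note: 0% = enzyme with vehicle and 100% = wells lacking enzyme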
pPAFAH inh: pPAFAH (human) enzyme inhibition | recombinant pPAFAH, FP-rhodamine probe fluorescence polarization | 330,000 tested, 1.5% active | inhibition, % at 3.39 µM | AID 463082;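 active = inhibition above the mean inhibition across the screen plus 3 SD, cut at about 25% in these data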;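 note: inhibitors block binding of the rhodamine activity-based probe so polarization drops; 0% = enzyme with DMSO and 100% = wells lacking pPAFAH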
PAFAH1B3 FP inh: PAFAH1B3 (human) inhibition. Q15102. recombinant PAFAH1B3, FP-rhodamine probe, fluorescence polarization. inhibition, % at 3.39 µM. 340,000 tested, 0.28% active. AID 492972;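 active = inhibition above the screen-wide average of all tested compounds plus 3 SD, cut at about 25% in these data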;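 note: 0% = enzyme with DMSO only and 100% = wells lacking PAFAH1B3 protein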
pPAFAH confirm: confirmation of human plasma PAF acetylhydrolase (pPAFAH) inhibitors | recombinant pPAFAH, FP-Rh probe fluorescence polarization | inhibition, % at 3.39 µM | 2,300 tested, 72% active | shares compounds with pPAFAH inh;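 active = mean inhibition of the triplicate above the hit cutoff set for the earlier primary screen, cut at about 25% in these data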;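 note: 0% = enzyme with DMSO and 100% = wells lacking pPAFAH enzyme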
Numbers without * were called inactive; / = no result shown. A selection: hits, their analogues and other compounds. The true share with any hit is near 2.8%.

SMILES	PAFAH1B2 inh	HTRA1 inhibitor	PAFAH2 inh	DAGLB inhibitor	pPAFAH inh	PAFAH1B3 FP inh	pPAFAH confirm
COc1ccc(Cc2nnc(NC(=O)Cc3cccs3)s2)cc1OC	0	-4	15	2	36*	10	17
Cn1nnc(NC(=O)CSc2nnnn2-c2ccc(F)cc2)n1	4	3	0	-1	-2	12	/
CC1CC(C)CN(CCCNS(=O)(=O)c2cc(Br)cc3c2N(C(=O)C2CC2)CC3)C1 (stereo not drawn)	3	0	-2	-1	1	-2	/
COC(=O)CSc1cc(C(=O)c2nccn2C)c2ccccc2n1	-1	-4	0	1	43*	5	22
Clc1nnc(Cl)c2c1ncn2Cc1ccccc1	5	-1	4	1	9	2	/
O=C(CCc1ccccc1)NNC(=S)NC(=O)c1ccccc1	11	1	4	3	41*	9	-8
CC(=O)COc1ccc2c3c(c(=O)oc2c1C)CCCCC3	-1	-2	-6	-4	15	-1	/
Cc1ccc(N2C(=O)CC(Cc3cc(C)cc(C)c3)C2=O)cc1 (stereo not drawn)	3	-3	-6	-11	50*	0	5
COc1ccc(-c2ccc3c(c2)S(=O)(=O)c2cccc(C(=O)N4CCN(c5ccc(Cl)cn5)CC4)c2C3=O)cc1OC	5	-7	62*	2	36*	-4	49*
CC(C)(C)S(=O)(=O)/C(C#N)=N/Nc1ccc(Cl)cc1	6	0	2	7	35*	10	37*
CC1Cc2ccccc2N1C(=O)COC(=O)c1ccc(O)cc1 (stereo not drawn)	4	-8	2	2	2	-6	/
CCn1ncc(Br)c1C(=O)Nc1ccccc1C(F)(F)F	3	3	1	-3	7	9	/
Cc1noc(C)c1C(=O)NC(Cc1c[nH]c2ccccc12)C(=O)O (stereo not drawn)	3	-1	5	-1	9	14	/
O=C1c2ccccc2[C@@H]2C[C@@H](O)[C@H](Nc3cccc(Cl)n3)CCN12	2	2	69*	1	36*	9	23
N#Cc1c(N2CCCC(O)C2)nc(N)c2c(N)nc3c(c12)CC(=O)N3C12CC3CC(CC(C3)C1)C2 (stereo not drawn)	46*	33	46*	-6	45*	51*	22
O=C1NC(=O)C(c2ccccc2[N+](=O)[O-])=C1Nc1ccc(O)c(Cl)c1	0	27	12	8	44*	8	6
